Results reported in PubChem BioAssay AID1159580 (chemical genetic matrix, 2015).
“And” between values parts separate entries of the source, which are not always exact repeats. Equal values may be shown once. Among all 5,500 compounds or so, about 2,000 (36%) were called active. Roughly 18% stayed inconclusive and do not appear here. No stated cut-off is given here; in the data, active means normalized growth mostly below about 0.91 (no sharp cut-off); inconclusive means no clear call, values can overlap the other calls; inactive means mostly above about 0.92. The list shows a part of the results.

Experiment: chemical genetic growth profiling, strain panel (AID 1159580);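 further: tested at 20 µM; growth read once vehicle control cultures reached saturation at 30 °C; 1 = growth at the plate median or of vehicle wells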
Details: S. cerevisiae deletion strains, growth OD

Structure (SMILES): CC/C(=C(/CC)c1ccc(O)cc1)c1ccc(O)cc1
- normalized growth (locus YAL021C, strain ccr4, stronger effect = lower value): 1.09 [resistant] (active)
- normalized growth (locus YAL026C, strain drs2, stronger effect = lower value): 0.958 (inactive)
- normalized growth (locus YAL030W, strain snc1, stronger effect = lower value): 1 (inactive)
- normalized growth (locus YBL061C, strain skt5, stronger effect = lower value): 1 (inactive)
- normalized growth (locus YBR009C, strain hhf1, stronger effect = lower value): 0.953 (inactive)
- normalized growth (locus YBR021W, strain FUR4, stronger effect = lower value): 0.992 (inactive)
- normalized growth (locus YBR023C, strain chs3, stronger effect = lower value): 0.984 (inactive)
- normalized growth (locus YBR171W, strain sec66, stronger effect = lower value): 0.987 (inactive)
- normalized growth (locus YBR229C, strain ROT2, stronger effect = lower value): 1 (inactive)
- normalized growth (locus YBR231C, strain swc5, stronger effect = lower value): 1.03 (inactive)
- normalized growth (locus YBR279W, strain paf1, stronger effect = lower value): 0.961 (inactive)
- normalized growth (locus YCL011C, strain gbp2, stronger effect = lower value): 0.976 (inactive)
- normalized growth (locus YCL016C, strain dcc1, stronger effect = lower value): 0.943 (inactive)
- normalized growth (locus YCL029C, strain bik1, stronger effect = lower value): 0.962 (inactive)
- normalized growth (locus YCL061C, strain MRC1, stronger effect = lower value): 1 (inactive)
- normalized growth (locus YCL069W, strain vba3, stronger effect = lower value): 0.987 (inactive)
- normalized growth (locus YCR088W, strain abp1, stronger effect = lower value): 1.02 (inactive)
- normalized growth (locus YDL005C, strain med2, stronger effect = lower value): 1.01 (inactive)
- normalized growth (locus YDL035C, strain GPR1, stronger effect = lower value): 0.867 (inactive)
- normalized growth (locus YDL040C, strain nat1, stronger effect = lower value): 1.01 (inactive)
- normalized growth (locus YDL074C, strain BRE1, stronger effect = lower value): 0.776 (active)
- normalized growth (locus YDL101C, strain DUN1, stronger effect = lower value): 0.963 (inactive)
- normalized growth (locus YDL185W, strain tfp1, stronger effect = lower value): 0.997 (inactive)
- normalized growth (locus YDL192W, strain arf1, stronger effect = lower value): 0.991 (inactive)
- normalized growth (locus YDR001C, strain nth1, stronger effect = lower value): 1.01 (inactive)
- normalized growth (locus YDR069C, strain doa4, stronger effect = lower value): 1.02 (inactive)
- normalized growth (locus YDR101C, strain arx1, stronger effect = lower value): 0.961 (inactive)
- normalized growth (locus YDR137W, strain rgp1, stronger effect = lower value): 0.49 (active)
- normalized growth (locus YDR150W, strain NUM1, stronger effect = lower value): 1.01 (inactive)
- normalized growth (locus YDR159W, strain sac3, stronger effect = lower value): 0.905 (inactive)
- normalized growth (locus YDR162C, strain NBP2, stronger effect = lower value): 0.754 (active)
- normalized growth (locus YDR195W, strain ref2): 1.2 [resistant] (active)
- normalized growth (locus YDR297W, strain sur2, stronger effect = lower value): 1 (inactive)
- normalized growth (locus YDR318W, strain mcm21, stronger effect = lower value): 0.952 (inactive)
- normalized growth (locus YDR334W, strain swr1, stronger effect = lower value): 1.04 (inactive)
- normalized growth (locus YDR335W, strain msn5, stronger effect = lower value): 1.02 (inactive)
- normalized growth (locus YDR388W, stronger effect = lower value): 0.991 (inactive)
- normalized growth (locus YDR392W, strain spt3, stronger effect = lower value): 0.869 (inactive)
- normalized growth (locus YDR502C, strain sam2, stronger effect = lower value): 0.955 (inactive)
- normalized growth (locus YEL003W, strain gim4, stronger effect = lower value): 1 (inactive)
- normalized growth (locus YEL037C, strain rad23, stronger effect = lower value): 1.01 (inactive)
- normalized growth (locus YEL061C, strain CIN8 (second series), stronger effect = lower value): 1.03 (inactive)
- normalized growth (locus YEL061C, strain CIN8, stronger effect = lower value): 0.999 (inactive)
- normalized growth (locus YER015W, strain faa2, stronger effect = lower value): 0.945 (inactive)
- normalized growth (locus YER016W, strain bim1, stronger effect = lower value): 0.958 (inactive)
- normalized growth (locus YER110C, stronger effect = lower value): 1.03 (inactive)
- normalized growth (locus YER111C, strain swi4, stronger effect = lower value): 1.05 (inactive)
- normalized growth (locus YER155C, strain BEM2 (second series), stronger effect = lower value): 1.03 (inactive)
- normalized growth (locus YER155C, strain BEM2, stronger effect = lower value): 0.979 (inactive)
- normalized growth (locus YER167W, strain BCK2, stronger effect = lower value): 0.984 (inactive)
- normalized growth (locus YFR010W, strain ubp6, stronger effect = lower value): 1.04 (inactive)
- normalized growth (locus YGL078C, strain dbp3, stronger effect = lower value): 0.977 (inactive)
- normalized growth (locus YGL086W, strain mad1, stronger effect = lower value): 0.955 (inactive)
- normalized growth (locus YGL167C, strain pmr1, stronger effect = lower value): 0.995 (inactive)
- normalized growth (locus YGL173C, strain kem1, stronger effect = lower value): 0.959 (inactive)
- normalized growth (locus YGL227W, strain vid30, stronger effect = lower value): 1.03 (inactive)
- normalized growth (locus YGL240W, strain doc1, stronger effect = lower value): 0.98 (inactive)
- normalized growth (locus YGL248W, strain PDE1, stronger effect = lower value): 0.915 (inactive)
- normalized growth (locus YGL253W, strain hxk2, stronger effect = lower value): 0.989 (inactive)
- normalized growth (locus YGR135W, strain pre9, stronger effect = lower value): 0.962 (inactive)
- normalized growth (locus YGR252W, strain gcn5, stronger effect = lower value): 0.921 (inactive)
- normalized growth (locus YHR013C, strain ard1, stronger effect = lower value): 1.09 (inactive)
- normalized growth (locus YHR027C, strain rpn1, stronger effect = lower value): 0.98 (inactive)
- normalized growth (locus YHR030C, strain SLT2, stronger effect = lower value): 0.98 (inactive) and 0.958 (inactive)
- normalized growth (locus YHR079C, strain IRE1 (second series), stronger effect = lower value): 1.01 (inactive)
- normalized growth (locus YHR079C, strain IRE1, stronger effect = lower value): 0.96 (inactive)
- normalized growth (locus YHR094C, strain hxt1, stronger effect = lower value): 1 (inactive)
- normalized growth (locus YHR129C, strain ARP1, stronger effect = lower value): 0.976 (inactive)
- normalized growth (locus YHR142W, strain chs7, stronger effect = lower value): 1.03 (inactive)
- normalized growth (locus YHR200W, strain rpn10, stronger effect = lower value): 0.991 (inactive)
- normalized growth (locus YIL066C, strain RNR3, stronger effect = lower value): 0.937 (inactive)
- normalized growth (locus YIL073C, strain SPO22, stronger effect = lower value): 1.21 (inactive)
- normalized growth (locus YIL125W, strain kgd1, stronger effect = lower value): 0.995 (inactive)
- normalized growth (locus YIR030C, strain dcg1, stronger effect = lower value): 0.998 (inactive)
- normalized growth (locus YJL092W, strain hpr5, stronger effect = lower value): 1 (inactive)
- normalized growth (locus YJL095W, strain BCK1 (second series), stronger effect = lower value): 0.982 (inactive)
- normalized growth (locus YJL095W, strain BCK1, stronger effect = lower value): 0.795 (active) and 0.97 (inactive)
- normalized growth (locus YJL115W, strain asf1, stronger effect = lower value): 1.04 (inactive)
- normalized growth (locus YJL129C, strain trk1, stronger effect = lower value): 0.94 (inactive)
- normalized growth (locus YJL134W, strain LCB3, stronger effect = lower value): 1 (inactive)
- normalized growth (locus YJL154C, strain vps35, stronger effect = lower value): 0.997 (inactive)
- normalized growth (locus YJL164C, strain tpk1, stronger effect = lower value): 0.944 (inactive)
- normalized growth (locus YJL166W, strain qcr8, stronger effect = lower value): 0.958 (inactive)
- normalized growth (locus YJL168C, strain set2, stronger effect = lower value): 1 (inactive)
- normalized growth (locus YJL187C, strain SWE1 (second series), stronger effect = lower value): 0.923 (inactive)
- normalized growth (locus YJR043C, strain POL32, stronger effect = lower value): 0.952 (inactive)
- normalized growth (locus YJR066W, strain TOR1, stronger effect = lower value): 0.938 (inactive)
- normalized growth (locus YJR075W, strain HOC1, stronger effect = lower value): 0.959 (inactive)
